Data from PubChem BioAssay (NCATS).
Inconclusive results are not listed. Activity calls are given as the source filed them. Calls come from the whole dose curve; as a rule, active = well fitted curve in the direction sought with a large enough effect; inconclusive = small, poorly fitted or top-dose-only effect, or another doubt; inactive = no such curve, though single readings can be large; an effect the other way counts as inactive or inconclusive.

How the values were obtained:
[1] = biological target: Rap guanine nucleotide exchange factor 3 (Homo sapiens) (UniProt O95398); experiment: Confirmatory qHTS for agonist of cAMP-regulated guanine nucleotide exchange factor 3 (EPAC1) (AID 1645881);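 note: EPAC1 catalysed release of BODIPY-GDP from Rap1B seen as fluorescence loss; 100% = effect of cAMP agonist control; nearly all actives have a fitted effect of over 75% in size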
[2] = biological target: Rap guanine nucleotide exchange factor 4 (Homo sapiens) (UniProt Q8WZA2); experiment: Confirmatory qHTS for agonist of cAMP-regulated guanine nucleotide exchange factor 4 (EPAC2) (AID 1645884);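 note: nucleotide exchange releases bodipy-GDP from Rap1 and this lowers its fluorescence; % is set by controls: 0 for no effect and ±100 for the full control effect; nearly all actives have a fitted effect of over 65% in size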
[3] = biological target: Rap guanine nucleotide exchange factor 4 (Homo sapiens) (UniProt Q8WZA2); experiment: Confirmatory qHTS for antagonist of cAMP-regulated guanine nucleotide exchange factor 4 (EPAC2) (AID 1645885); note: nearly all actives have a fitted effect of over 25% in size; note: potency is the fitted concentration of half-maximal effect
[4] = biological target: Rap guanine nucleotide exchange factor 3 (Homo sapiens) (UniProt O95398); experiment: Counterscreen qHTS for agonist of cAMP-regulated guanine nucleotide exchange factor 3 (EPAC1) (AID 1645889); note: % of control where 0% means no effect; nearly all actives have a fitted effect of over 40% in size
How it was run: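 Measured: fluorescence of BODIPY-GDP bound to Rap1B, which falls as exchange proceeds. Conditions include 50 uM competing GDP, 5 and 30 min reads, and a later cAMP challenge for antagonist detection.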

Chain of Rap guanine nucleotide exchange factor 3 (Homo sapiens) (O95398 whole entry, looked up): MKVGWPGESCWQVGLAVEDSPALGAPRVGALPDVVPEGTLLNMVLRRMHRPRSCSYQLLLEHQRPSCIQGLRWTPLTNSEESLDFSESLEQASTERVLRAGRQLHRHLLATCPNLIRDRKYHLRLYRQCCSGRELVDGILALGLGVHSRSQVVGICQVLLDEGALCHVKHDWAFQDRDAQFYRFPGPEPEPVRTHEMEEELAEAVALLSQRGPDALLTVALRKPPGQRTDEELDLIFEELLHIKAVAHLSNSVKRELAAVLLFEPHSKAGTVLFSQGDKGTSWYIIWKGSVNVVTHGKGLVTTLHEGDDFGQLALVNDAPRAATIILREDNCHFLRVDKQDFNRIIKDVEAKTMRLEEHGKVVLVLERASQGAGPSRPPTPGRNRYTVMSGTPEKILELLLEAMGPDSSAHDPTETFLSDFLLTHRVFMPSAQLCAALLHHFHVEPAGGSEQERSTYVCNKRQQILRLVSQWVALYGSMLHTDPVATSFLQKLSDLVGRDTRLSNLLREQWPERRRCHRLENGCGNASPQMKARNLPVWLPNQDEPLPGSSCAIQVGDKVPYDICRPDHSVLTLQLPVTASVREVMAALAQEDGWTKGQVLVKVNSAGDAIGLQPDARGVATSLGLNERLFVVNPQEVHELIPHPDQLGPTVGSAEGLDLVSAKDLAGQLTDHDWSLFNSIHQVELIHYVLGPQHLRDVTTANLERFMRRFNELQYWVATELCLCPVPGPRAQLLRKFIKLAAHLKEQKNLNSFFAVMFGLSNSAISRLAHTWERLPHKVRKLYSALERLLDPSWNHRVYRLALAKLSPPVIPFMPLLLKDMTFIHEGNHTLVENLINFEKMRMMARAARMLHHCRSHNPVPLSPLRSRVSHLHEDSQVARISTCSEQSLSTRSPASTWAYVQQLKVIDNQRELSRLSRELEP
Chain of Rap guanine nucleotide exchange factor 4 (Homo sapiens) (Q8WZA2 whole entry, looked up): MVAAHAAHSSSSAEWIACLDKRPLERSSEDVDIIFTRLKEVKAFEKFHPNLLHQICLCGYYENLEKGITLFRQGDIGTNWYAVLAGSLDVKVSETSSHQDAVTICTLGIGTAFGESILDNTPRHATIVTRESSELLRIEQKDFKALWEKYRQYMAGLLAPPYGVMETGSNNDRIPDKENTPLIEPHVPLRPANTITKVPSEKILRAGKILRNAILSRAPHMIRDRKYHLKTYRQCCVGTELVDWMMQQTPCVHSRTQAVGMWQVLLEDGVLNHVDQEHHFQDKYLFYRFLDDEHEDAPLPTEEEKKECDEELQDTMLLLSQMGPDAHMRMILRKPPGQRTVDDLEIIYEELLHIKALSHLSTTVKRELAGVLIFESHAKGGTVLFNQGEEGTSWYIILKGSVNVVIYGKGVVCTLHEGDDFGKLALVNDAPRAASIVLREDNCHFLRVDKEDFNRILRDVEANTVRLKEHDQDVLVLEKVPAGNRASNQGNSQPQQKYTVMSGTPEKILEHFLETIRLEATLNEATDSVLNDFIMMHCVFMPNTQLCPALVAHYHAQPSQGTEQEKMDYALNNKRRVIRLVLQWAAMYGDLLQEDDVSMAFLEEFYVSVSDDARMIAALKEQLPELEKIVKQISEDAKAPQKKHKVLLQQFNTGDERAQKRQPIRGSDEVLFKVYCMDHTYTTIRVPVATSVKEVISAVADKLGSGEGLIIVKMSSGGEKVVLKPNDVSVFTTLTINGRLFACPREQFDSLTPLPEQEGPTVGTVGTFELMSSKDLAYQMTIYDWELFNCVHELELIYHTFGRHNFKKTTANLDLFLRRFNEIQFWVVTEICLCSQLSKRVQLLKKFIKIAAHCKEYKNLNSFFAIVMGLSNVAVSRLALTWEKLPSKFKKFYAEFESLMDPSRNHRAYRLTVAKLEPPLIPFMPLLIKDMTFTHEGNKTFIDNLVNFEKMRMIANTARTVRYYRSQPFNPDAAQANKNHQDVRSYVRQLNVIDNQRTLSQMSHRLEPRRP

O=C(COC(=O)c1cccc(NS(=O)(=O)c2ccc(F)c(F)c2)c1)NC(=O)NC1CCCC1
inactive: Potency [1] | Potency [2] | Potency [3] | Potency [4]

CN(CC(=O)Nc1ccc(F)cc1)C(=O)COC(=O)C1CCN(c2ccc(C(F)(F)F)cn2)CC1
inactive: Potency [1] | Potency [2] | Potency [3] | Potency [4]

CCOc1ccc(C(=O)N/N=C/c2cc(Cl)ccc2[N+](=O)[O-])cc1
inactive: Potency [1] | activation [2] 3.37% [at 17.1 µM, percent relative to cAMP agonist control] | Potency [3] | activation [4] 15.5% [at 30.8 µM]

Cc1ccc(C)c(S(=O)(=O)N2CCN(C(=O)/C=C/c3ccco3)CC2)c1
inactive: Potency [1] | Potency [2] | Potency [3] | Potency [4]

CC1CN(C(=O)c2ccc(-c3cccc(C(F)(F)F)c3)o2)CC(C)O1 (stereo not given)
inactive: Potency [1] | activation [2] 6.74% [at 17.1 µM, percent relative to cAMP agonist control] | Potency [3] | activation [4] 1.55% [at 30.8 µM]

O=C(NCc1ccco1)c1c2c(nc3ccccc13)CCC2
inactive: Potency [1] | activation [2] 6.94% [at 17.1 µM, percent relative to cAMP agonist control] | Potency [3] | activation [4] 26.4% [at 30.8 µM]

CC1(C(=O)NS(=O)(=O)c2ccc3ccccc3c2)CCN1C(=O)Cc1ccc(-c2ccccc2)cc1 (stereo not given)
inactive: Potency [1] | activation [2] 1.72% [at 17.1 µM, percent relative to cAMP agonist control] | Potency [3] | activation [4] 21.8% [at 30.8 µM]

C[C@H]1CN([C@@H](C)CO)S(=O)(=O)c2ccc(Br)cc2O[C@@H]1CN(C)Cc1ccccc1
active: Potency [3] 23.9 µM
inactive: Potency [1] | Potency [2] | Potency [4]

COc1ccc2sc(-c3ccc(SC)cc3)c(C#CC(C)(C)O)c2c1
inactive: Potency [1] | Potency [2] | Potency [3] | Potency [4]

C=CCNC(=O)c1oc2ccc(S(=O)(=O)N(CC)CC)cc2c1C
inactive: Potency [1] | Potency [2] | Potency [3] | Potency [4]

CCC[C@H]1CC(=O)C=C(c2ccsc2)ON1C(=O)OC(C)(C)C
inactive: Potency [1] | Potency [2] | Potency [3] | Potency [4]

CC(C)CCNC(=O)c1onc(CSc2ccccn2)c1C(=O)NCCC(C)C
inactive: Potency [1] | Potency [2] | Potency [3] | Potency [4]

Cc1cc(C)nc(SCC(=O)c2ccc(C)c(C)c2)n1
inactive: Potency [1] | Potency [2] | Potency [4]
active: Potency [3] 13.5 µM

CC(C)CCOP(=O)(c1ccc(N(C)C)cc1)C(O)c1ccc(Cl)cc1Cl (stereo not given)
active: Potency [3] 19 µM
inactive: Potency [1] | Potency [2] | Potency [4]

CC1(C)CC(CCN(Cc2ccccc2)C(=O)c2ccco2)(c2ccccc2)CCO1 (stereo not given)
inactive: Potency [1] | Potency [2] | Potency [3] | Potency [4]

CCCCCC(=O)N1c2ccccc2C(C)(c2ccccc2)CC1(C)C (stereo not given)
inactive: Potency [1] | Potency [2] | Potency [3] | Potency [4]

COCOCCn1cc(CN2CCS(=O)(=O)N(Cc3ccc(-c4ccc(F)cc4)cc3)C(CC(C)C)C2=O)nn1 (stereo not given)
inactive: Potency [1] | Potency [2] | Potency [4]
active: Potency [3] 8.49 µM

CCC/C=C/c1ccc(CN2C(CC(C)C)C(=O)N(Cc3cn(Cc4ccco4)nn3)CCS2(=O)=O)cc1 (stereo not given)
inactive: Potency [1] | Potency [2] | Potency [3] | Potency [4]

CNC(=O)c1ccc(Nc2nnc(-c3ccc(O)cc3)c3ccccc23)cc1
inactive: Potency [1] | Potency [2] | Potency [3] | Potency [4]

CCCc1[nH]c2ccc(C(=O)OC)cc2c1CCC
active: Potency [3] 19 µM
inactive: Potency [1] | Potency [2] | Potency [4]

Cc1cc(C)cc(N(CC(=O)Nc2ccc(C(F)(F)F)cc2)S(=O)(=O)c2c(C)[nH]c(=O)[nH]c2=O)c1
inactive: Potency [1] | Potency [2] | Potency [3] | Potency [4]

Cc1oc2ccc(O)c(CN(C)Cc3ccccc3)c2c1C(=O)Nc1cccc(C(F)(F)F)c1
inactive: Potency [1] | Potency [2] | Potency [3] | Potency [4]

FC(F)(F)c1cccc(CN2CCC(c3cc(-c4cccs4)n[nH]3)CC2)c1
inactive: Potency [1] | Potency [2] | Potency [3] | Potency [4]

C/C(=N\NS(=O)(=O)c1ccc(C(C)(C)C)cc1)c1ccccc1
inactive: Potency [1] | activation [2] 13.7% [at 17.1 µM, percent relative to cAMP agonist control] | Potency [3] | activation [4] 25% [at 30.8 µM]

CC(C)C(=O)Nc1nc2c(s1)CC(C(C)(C)C)CC2 (stereo not given)
inactive: Potency [1] | Potency [2] | Potency [3] | Potency [4]

CCCC[C@@H]1C[C@H]1[C@@H](NC(=O)c1ccco1)c1ccc(Cl)cc1
inactive: Potency [1] | Potency [2] | Potency [3] | Potency [4]

Cc1cc(C(=O)Cn2ncc(Cl)c(Cl)c2=O)c(C)n1CC(F)(F)F
inactive: Potency [1] | activation [2] 1.17% [at 17.1 µM, percent relative to cAMP agonist control] | Potency [3] | activation [4] 8.2% [at 30.8 µM]

OC(c1ccccc1)(c1nc(-c2cccc(C(F)(F)F)c2)cs1)C(F)(F)F (stereo not given)
inactive: Potency [1] | Potency [2] | Potency [3] | Potency [4]

CCCn1c(/C=C/c2ccco2)nc2ccccc21
inactive: Potency [1] | activation [2] -2.96% [at 17.1 µM, percent relative to cAMP agonist control] | Potency [3] | activation [4] 26.1% [at 30.8 µM]

COCOCCn1cc(CN2CCS(=O)(=O)N(Cc3ccc(-c4ccc(OC)cc4)cc3)C(CC(C)C)C2=O)nn1 (stereo not given)
inactive: Potency [1] | Potency [2] | Potency [3] | Potency [4]

CCCCC[C@H](C)N1C[C@@H](COCc2ccccc2)Oc2cc(N3CC[C@@H](O)C3)ccc2S1(=O)=O
inactive: Potency [1] | activation [2] 6.13% [at 17.1 µM, percent relative to cAMP agonist control] | Potency [3] | activation [4] 5.17% [at 30.8 µM]

COC(=O)c1ccccc1NC(=S)NC(=O)c1ccc(C)cc1
inactive: Potency [1] | activation [2] 2.96% [at 17.1 µM, percent relative to cAMP agonist control] | Potency [3] | activation [4] 7.2% [at 30.8 µM]

CCCCC[C@H](C)N1C[C@@H](COCc2ccccc2)Oc2cc(N3CC[C@H](O)C3)ccc2S1(=O)=O
active: Potency [3] 19 µM
inactive: Potency [1] | Potency [2] | Potency [4]

Cc1ccc(N=Cc2cc3c(cc2[N+](=O)[O-])OCO3)cc1[N+](=O)[O-]
inactive: Potency [1] | activation [2] -8.35% [at 17.1 µM, percent relative to cAMP agonist control] | Potency [3] | activation [4] -2.33% [at 30.8 µM]

O=C(O)c1cc(NN=Nc2cccc([N+](=O)[O-])c2)cc([N+](=O)[O-])c1
inactive: Potency [1] | activation [2] 1.11% [at 17.1 µM, percent relative to cAMP agonist control] | Potency [3] | activation [4] 8.61% [at 30.8 µM]

O=C(NCc1ccc(OC(F)(F)F)cc1)C1CC(c2ccccc2C(F)(F)F)=NO1 (stereo not given)
inactive: Potency [1] | activation [2] 4.05% [at 17.1 µM, percent relative to cAMP agonist control] | Potency [3] | activation [4] 3.19% [at 30.8 µM]

CCCCn1c(CNC(=O)C23CC4CC(CC(C4)C2)C3)nnc1SCC(=O)Nc1nnc(C)s1
inactive: Potency [1] | activation [2] 3.57% [at 17.1 µM, percent relative to cAMP agonist control] | Potency [3] | activation [4] 1.72% [at 30.8 µM]

Cc1ccc(NS(=O)(=O)c2ccc(C(=O)N3CC(C)CC(C)C3)cc2)cc1 (stereo not given)
inactive: Potency [1] | Potency [2] | Potency [3] | Potency [4]

O=S(=O)(c1ccc2nc(-c3ccco3)c(-c3ccco3)nc2c1)N1CCOCC1
inactive: Potency [1] | activation [2] 6.85% [at 17.1 µM, percent relative to cAMP agonist control] | Potency [3] | activation [4] 21.3% [at 30.8 µM]

C[C@H](CO)N1C[C@H](C)[C@@H](CN(C)Cc2ccc(Cl)c(Cl)c2)Oc2c(NC(=O)CCC(F)(F)F)cccc2C1=O
active: Potency [3] 19 µM
inactive: Potency [1] | Potency [2] | Potency [4]

CC(C)(C)OC(=O)N1CCC(c2c(C(=O)NCCN3CCC(Cc4ccccc4)CC3)cnn2-c2cccc(Cl)c2)CC1
inactive: Potency [1] | Potency [2] | Potency [3] | Potency [4]

CC(C)(C)c1ccc(C(=O)N2CCCC(c3nc4c(nnn4Cc4cccc(F)c4)c(=O)[nH]3)C2)cc1 (stereo not given)
inactive: Potency [1] | Potency [2] | outcome [3] inactive [at 12.7 µM] | Potency [4]

Cc1occc1C(=O)N/N=C/C1=C(N2CCOCC2)C(=C/c2ccc(Cl)cc2Cl)/CC1
inactive: Potency [1] | Potency [2] | Potency [3] | Potency [4]

Cc1cc(C)c(OCC(=O)N(Cc2ccco2)Cc2ccco2)c(C)c1
inactive: Potency [1] | Potency [2] | Potency [3] | Potency [4]

C/C(=N\NC(=O)c1ccc(N/N=C(\C)c2ccc(O)cc2)cc1)c1ccc(O)cc1
inactive: Potency [1] | activation [2] 15.6% [at 17.1 µM, percent relative to cAMP agonist control] | Potency [3] | activation [4] 11.7% [at 30.8 µM]
